Screens: PubChem BioAssay, National Center for Advancing Translational Sciences (NCATS)
Most compounds without a hit are left out; they make up all but 10% or so of the library.
RORgamma inh = qHTS for inhibitors of ROR gamma transcriptional activity | hit rate 5.4% among 310,000 | Potency, µM (top dose mostly 53.6 µM), inactives show at the top dose activity change, negative = inhibition, most hits filed as inhibitors | Drosophila S2 Gal4-RORgamma UAS-luciferase reporter, 20 h; further: on the % scale 0 is the no-effect control and ±100 the full control effect; nearly all actives have a fitted effect of over 60% in size
Target sequence (P51450 whole entry, looked up, the tested form may be a part): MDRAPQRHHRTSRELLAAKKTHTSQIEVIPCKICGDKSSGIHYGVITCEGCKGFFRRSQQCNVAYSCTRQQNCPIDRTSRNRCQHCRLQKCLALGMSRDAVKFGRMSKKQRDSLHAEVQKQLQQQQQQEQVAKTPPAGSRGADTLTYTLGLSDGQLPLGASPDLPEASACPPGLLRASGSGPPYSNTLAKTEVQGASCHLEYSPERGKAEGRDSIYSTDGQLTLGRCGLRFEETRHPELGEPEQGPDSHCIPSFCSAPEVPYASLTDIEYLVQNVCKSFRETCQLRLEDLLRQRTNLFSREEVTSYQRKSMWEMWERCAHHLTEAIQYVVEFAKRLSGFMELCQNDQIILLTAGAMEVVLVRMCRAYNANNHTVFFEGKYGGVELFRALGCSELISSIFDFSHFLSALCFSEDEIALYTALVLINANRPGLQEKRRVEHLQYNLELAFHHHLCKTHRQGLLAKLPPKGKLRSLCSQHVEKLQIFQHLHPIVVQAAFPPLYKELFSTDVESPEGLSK
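Luciferase reporter read in Schneider cells carrying Gal4-RORγ (mouse) and UAS-Photinus luciferase; cells given compound 1 h before 700 uM copper sulfate induction, then incubated 20 h at ambient temperature.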
ELG1 repair inh = qHTS screen for small molecules that inhibit ELG1-dependent DNA repair in human embryonic kidney (HEK293T) cells expressing luciferase-tagged ELG1; HEK293T ELG1-luciferase reporter, luminescence, 16 h; DNA damage induced by 5-fluorouridine; Potency, µM (series often up to 46.1 µM), without a hit: at the highest dose activity change, negative = inhibition, usual class: inhibitors; hit rate 2.3% among 330,000; further: on the % scale 0 is the no-effect control and ±100 the full control effect; nearly all actives have a fitted effect of over 55% in size
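Quantitative HTS, concentration-response format. 2,000 cells/well co-treated with 5-fluorouridine and compound, 16 hr in 5% CO2 at 37 °C; ONE-Glo luminescence read after 30 min.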
MCF10A rerep = A quantitative high throughput screen for small molecules that induce DNA re-replication in MCF 10a normal breast cells | MCF 10A DNA re-replication, Hoechst nuclear intensity, 48 h | hit rate 2.9% among 350,000 | Potency, µM (titrated, usually from 46.1 µM), inactives show at the top dose activity, positive = re-replication, most hits filed as activators; further: % of control where 0% means no effect; nearly all actives have a fitted effect of over 50% in size
SW480 rereplic = A quantitative high throughput screen for small molecules that induce DNA re-replication in SW480 colon adenocarcinoma cells | Potency, µM (doses to about 46.1 µM), for inactives: at the top dose re-replication activation, hits mostly activators | hit rate 1.8% among 340,000 | SW480 DNA re-replication, Hoechst DNA content imaging, 48 h; further: % of control where 0% means no effect; nearly all actives have a fitted effect of over 55% in size
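Image-based DNA-content assay: after two days of treatment, nuclei were labelled with the DNA dye Hoechst and imaged, and hits were compounds raising the count of nuclei showing high fluorescence intensity.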
Gal4-VP16 FLuc = VP16 counterscreen qHTS for inhibitors of ROR gamma transcriptional activity | Drosophila S2 Gal4-VP16 UAS-luciferase, luminescence, 20 h | Potency, µM (series often up to 53.6 µM), for the others: top-dose activity, negative = inhibition, most hits filed as inhibitors | hit rate 3.5% among 310,000;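 further: Gal4-VP16 expression switched on by copper sulfate through the metallothionein promoter; on the % scale 0 is the no-effect control and ±100 the full control effect; nearly all actives have a fitted effect of over 50% in size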
* = called active by the depositor; [ ] = dose if it differs, or a comment. The call rests on the fitted dose curve; in most records, active means well fitted curve in the direction sought with a large enough effect; inconclusive means small, poorly fitted or top-dose-only effect, or another doubt; inactive means no such curve, though single readings can be large; an effect the other way counts as inactive or inconclusive. Potency means the concentration at half of the fitted maximal effect.

`Cc1ccc(NC(=O)C(=O)c2ccc(C)cc2)cc1` gave RORgamma inh -26%, ELG1 repair inh inconclusive, MCF10A rerep 3%, SW480 rereplic 1% and Gal4-VP16 FLuc -12%.
Cc1cc(C)cc(NC(=O)C[n+]2ccccc2)c1 was read as RORgamma inh 5%, ELG1 repair inh 8%, MCF10A rerep -16%, SW480 rereplic 2% and Gal4-VP16 FLuc -2%.
For O=C(CSc1n[nH]c(-c2ccncc2)n1)Nc1ccc(F)cc1 the results were RORgamma inh -8%, ELG1 repair inh -1%, MCF10A rerep 0%, SW480 rereplic 3% and Gal4-VP16 FLuc -3%.
`Cc1cc(N2CCCC2=O)cc(C)c1S(=O)(=O)NCCOc1ccc(C(C)(C)C)cc1` gave RORgamma inh inconclusive, ELG1 repair inh 21µM*, MCF10A rerep inconclusive, SW480 rereplic 17% and Gal4-VP16 FLuc 3.2µM*.
Cc1ccc2oc(/N=C(\N)NC(=O)C3CC3)nc2c1 was read as RORgamma inh 7.1µM*, ELG1 repair inh inconclusive, MCF10A rerep inconclusive, SW480 rereplic 9.2µM* and Gal4-VP16 FLuc inconclusive.
Screening O=C1S/C(=C/c2ccc(N3CCOCC3)o2)C(=O)N1Cc1ccc(F)cc1 returned RORgamma inh 24%, ELG1 repair inh 0%, MCF10A rerep 10%, SW480 rereplic 6% and Gal4-VP16 FLuc -15%.
`CCC1(CC)Cc2ccccc2-c2nc(NN)[nH]c(=O)c21` gave RORgamma inh 10µM*, ELG1 repair inh 1%, MCF10A rerep 7%, SW480 rereplic -2% and Gal4-VP16 FLuc 16µM*.
Screening COc1ccc(NC(=O)c2cc(S(=O)(=O)N3CCCC3)cn2C)cc1Cl returned RORgamma inh 14%, ELG1 repair inh 26%, MCF10A rerep 9%, SW480 rereplic -4% and Gal4-VP16 FLuc -1%.
Nc1nonc1-n1nnc(C(=O)N/N=C/c2ccc(OCc3ccccc3)cc2)c1CNc1ccccc1 was read as RORgamma inh 11µM*, ELG1 repair inh 25%, MCF10A rerep inconclusive, SW480 rereplic inconclusive and Gal4-VP16 FLuc inconclusive.
Screening NN(Cc1ccccc1)C(=S)Nc1ccc(Cl)c(Cl)c1 returned RORgamma inh 11µM*, ELG1 repair inh -4%, MCF10A rerep 1%, SW480 rereplic 4% and Gal4-VP16 FLuc inconclusive.
For CCN1CCN(C(=S)NC(=O)/C=C/c2cccs2)CC1 the results were RORgamma inh 3.2µM*, ELG1 repair inh inconclusive, MCF10A rerep 1%, SW480 rereplic 2% and Gal4-VP16 FLuc inconclusive.
For CC(=O)Nc1ccc(S(=O)(=O)NC(C)C(=O)NCCc2ccc(F)cc2)cc1 (stereo unspecified) the results were RORgamma inh 11%, ELG1 repair inh -5%, MCF10A rerep 1%, SW480 rereplic 0% and Gal4-VP16 FLuc -12%.
For O=S(=O)(c1ccccc1)N1CCN(Cc2ccccc2)c2ccccc21 the results were MCF10A rerep 2% and SW480 rereplic 1%.
O=[N+]([O-])c1ccc(N=Nc2c(O)[nH]c3ccc(F)cc23)cc1 was read as RORgamma inh -8%, ELG1 repair inh inconclusive, MCF10A rerep 7.3µM*, SW480 rereplic inconclusive and Gal4-VP16 FLuc -20%.
Screening Cc1oc(-c2ccc(Cl)cc2)cc1C(=O)O returned RORgamma inh 14µM*, ELG1 repair inh inconclusive, MCF10A rerep 2%, SW480 rereplic 1% and Gal4-VP16 FLuc inconclusive.
For O=C(NNC(=O)c1ccc(S(=O)(=O)N2CCOCC2)cc1)c1ccccc1 the results were RORgamma inh 29%, ELG1 repair inh 18%, MCF10A rerep 2%, SW480 rereplic -8% and Gal4-VP16 FLuc -5%.
